Test results as given in the supplement of paper PMC4840960.
± gives the standard deviation of the averaged measurements.

What was measured:
[1] = tested on: E18 rat cortical neuron-glia co-culture; assay: fiber score / MBP score (myelination specific beyond OL differentiation) (ratio); higher = more myelination-specific MBP alignment; details: treatment time: 8 days (DIV5-DIV13)
How it was run: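 Papain-dissociated primary E18 rat cortical co-cultures, plated at 20,000 cells/well on poly-d-lysine/laminin 96-well plates, were exposed to library compounds at 1 or 5 µM in myelination medium between DIV5 and DIV13. Following fixation in 4 % paraformaldehyde, cultures were stained for MBP, Olig2 and DAPI, and four 10X fields per well were analysed in duplicate wells. Values are the ratio of fiber score (continuous MBP fiber length per Olig2+ nucleus) to MBP score (thresholded MBP area × intensity per Olig2+ nucleus).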

[2] = tested on: E18 rat cortical neuron-glia co-culture; assay: myelination (MBP fiber length per Olig2+ nucleus), % of 1 µM DAPT response (DMSO = 0) (% of DAPT); higher = more myelination, active = 50 or more; details: treatment time: 8 days (DIV5-DIV13)
How it was run: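 Myelination, expressed as continuous straight MBP fiber length per Olig2+ nucleus, was normalised to 0.1 % DMSO as 0 and a 1 µM positive control as 100. The cultures were primary E18 rat cortical co-cultures dissociated with papain and plated at 20,000 cells/well on poly-d-lysine/laminin-coated 96-well plates. They received library compounds at 1 or 5 µM in myelination medium between DIV5 and DIV13. Analysis covered four 10X fields per well in duplicate wells after 4 % paraformaldehyde fixation and immunostaining for MBP and Olig2 with DAPI.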

Compound: Fc1cncnc1 [5-fluoropyrimidine]
- fiber score / MBP score ([1]; 1 µM): 0.595
- fiber score / MBP score ([1]; 5 µM): 0.899
- myelination ([2]; 1 µM): -17.3 (inactive)
- myelination ([2]; 5 µM): 4.98 (inactive)

Compound: O=C(NCCN1CCOCC1)c1ccc(Cl)cc1 [Moclobemide]
- fiber score / MBP score ([1]; 1 µM): 0.601
- fiber score / MBP score ([1]; 5 µM): 0.881
- myelination ([2]; 1 µM): -22.1 (inactive)
- myelination ([2]; 5 µM): -5.22 (inactive)

Compound: OC(Cn1cncn1)(Cn1cncn1)c1ccc(F)cc1F [Fluconazole]
- fiber score / MBP score ([1]; 1 µM): 0.906
- fiber score / MBP score ([1]; 5 µM): 0.784
- myelination ([2]; 1 µM): 5.01 (inactive)
- myelination ([2]; 5 µM): -19.9 (inactive)

Compound: CC[C@H](C)C(=O)O[C@H]1C[C@H](O)C=C2C=C[C@H](C)[C@H](CC[C@@H](O)C[C@@H](O)CC(=O)O)[C@H]21 [Pravastatin]
- fiber score / MBP score ([1]; 1 µM): 0.899
- fiber score / MBP score ([1]; 5 µM): 0.809
- myelination ([2]; 1 µM): 2.73 (inactive)
- myelination ([2]; 5 µM): -17.4 (inactive)

Compound: CNNCc1ccc(C(=O)NC(C)C)cc1 [Procarbazine]
- fiber score / MBP score ([1]; 1 µM): 0.937
- fiber score / MBP score ([1]; 5 µM): 1.09
- myelination ([2]; 1 µM): -6.44 (inactive)
- myelination ([2]; 5 µM): -0.797 (inactive)

Compound: CC(=O)O[C@@]12CO[C@@H]1C[C@H](O)[C@@]1(C)C(=O)[C@H](O)C3=C(C)[C@@H](OC(=O)[C@H](O)[C@@H](NC(=O)OC(C)(C)C)c4ccccc4)C[C@@](O)([C@@H](OC(=O)c4ccccc4)[C@H]21)C3(C)C [Docetaxel]
- fiber score / MBP score ([1]; 1 µM): 1.59
- fiber score / MBP score ([1]; 5 µM): 1.62
- myelination ([2]; 1 µM): 263 (active)
- myelination ([2]; 5 µM): 257 (active)

Compound: COc1ccc2c3c1O[C@H]1C[C@@H](O)C=C[C@@]31CCN(C)C2 [Galantamine]
- fiber score / MBP score ([1]; 1 µM): 0.69
- fiber score / MBP score ([1]; 5 µM): 0.673
- myelination ([2]; 1 µM): -60.3 (inactive)
- myelination ([2]; 5 µM): -40.7 (inactive)

Compound: C[C@@H]1C[C@H]2[C@@H]3C[C@H](F)C4=CC(=O)C(Cl)=C[C@]4(C)[C@@]3(F)[C@@H](O)C[C@]2(C)[C@@]1(O)C(=O)CO [Halometasone hydrate]
- fiber score / MBP score ([1]; 1 µM): 0.566
- fiber score / MBP score ([1]; 5 µM): 0.394
- myelination ([2]; 1 µM): -20.7 (inactive)
- myelination ([2]; 5 µM): -30.1 (inactive)

Compound: O=C(O)c1cc(/N=N/c2ccc(S(=O)(=O)Nc3ccccn3)cc2)ccc1O [Sulfasalazine]
- fiber score / MBP score ([1]; 1 µM): 0.823
- fiber score / MBP score ([1]; 5 µM): 1.17
- myelination ([2]; 1 µM): -11.7 (inactive)
- myelination ([2]; 5 µM): 1.71 (inactive)

Compound: CC(=O)OCC(CCn1cnc2cnc(N)nc21)COC(C)=O [Famciclovir]
- fiber score / MBP score ([1]; 1 µM): 0.681
- fiber score / MBP score ([1]; 5 µM): 0.977
- myelination ([2]; 1 µM): -22.4 (inactive)
- myelination ([2]; 5 µM): -2.76 (inactive)

Compound: CN(C)CCc1c[nH]c2ccc(Cn3cncn3)cc12 [Rizatriptan]
- fiber score / MBP score ([1]; 1 µM): 0.516
- fiber score / MBP score ([1]; 5 µM): 0.414
- myelination ([2]; 1 µM): -15 (inactive)
- myelination ([2]; 5 µM): -20.4 (inactive)

Compound: CC1=C(C/C=C(\C)CCC[C@H](C)CCC[C@H](C)CCCC(C)C)C(=O)c2ccccc2C1=O [Phylloquinone]
- fiber score / MBP score ([1]; 1 µM): 0.894
- fiber score / MBP score ([1]; 5 µM): 0.723
- myelination ([2]; 1 µM): -4.4 (inactive)
- myelination ([2]; 5 µM): -10.2 (inactive)

Compound: O=C1NC(=O)C(c2ccccc2)(c2ccccc2)N1 [Phenytoin]
- fiber score / MBP score ([1]; 1 µM): 0.39
- fiber score / MBP score ([1]; 5 µM): 0.762
- myelination ([2]; 1 µM): -17.5 (inactive)
- myelination ([2]; 5 µM): -20.9 (inactive)

Compound: CCN(CC)CCOC(=O)C1(C2CCCCC2)CCCCC1 [Dicyclomine]
- fiber score / MBP score ([1]; 1 µM): 0.616
- fiber score / MBP score ([1]; 5 µM): 0.288
- myelination ([2]; 1 µM): -14.3 (inactive)
- myelination ([2]; 5 µM): -24.6 (inactive)

Compound: COc1cc(-c2ccc(=O)[nH]n2)ccc1OC(F)F [Zardaverine]
- fiber score / MBP score ([1]; 1 µM): 0.581
- fiber score / MBP score ([1]; 5 µM): 0.397
- myelination ([2]; 1 µM): -34.6 (inactive)
- myelination ([2]; 5 µM): -42.4 (inactive)

Compound: Cc1cn([C@H]2C[C@H](N=[N+]=[N-])[C@@H](CO)O2)c(=O)[nH]c1=O [Zidovudine]
- fiber score / MBP score ([1]; 1 µM): 0.929
- fiber score / MBP score ([1]; 5 µM): 0.666
- myelination ([2]; 1 µM): 11.9 (inactive)
- myelination ([2]; 5 µM): -21.5 (inactive)

Compound: N[C@@H]1CONC1=O [Cycloserine]
- fiber score / MBP score ([1]; 1 µM): 0.562 ± 0.18
- fiber score / MBP score ([1]; 5 µM): 0.637
- myelination ([2]; 1 µM): -22.5 (inactive)
- myelination ([2]; 5 µM): -32.4 (inactive)

Compound: COC(=O)C1=C(C)NC(C)=C(C(=O)OC2CCCN(Cc3ccccc3)C2)C1c1cccc([N+](=O)[O-])c1 (stereo unspecified) [Benidipine]
- fiber score / MBP score ([1]; 1 µM): 0.524
- fiber score / MBP score ([1]; 5 µM): 0.892
- myelination ([2]; 1 µM): -35.3 (inactive)
- myelination ([2]; 5 µM): -63 (inactive)

Compound: CCCN(CCC)S(=O)(=O)c1ccc(C(=O)O)cc1 [Probenecid]
- fiber score / MBP score ([1]; 1 µM): 0.973
- fiber score / MBP score ([1]; 5 µM): 1.44
- myelination ([2]; 1 µM): 0.863 (inactive)
- myelination ([2]; 5 µM): 11.7 (inactive)

Compound: NCCc1ccc(O)c(O)c1 [Dopamine]
- fiber score / MBP score ([1]; 1 µM): 1.28
- fiber score / MBP score ([1]; 5 µM): 1.06
- myelination ([2]; 1 µM): 5.4 (inactive)
- myelination ([2]; 5 µM): 0.308 (inactive)

Compound: COc1ccc(OC)c(C(O)CNC(=O)CN)c1 (stereo unspecified) [Midodrine]
- fiber score / MBP score ([1]; 1 µM): 0.492
- fiber score / MBP score ([1]; 5 µM): 0.885
- myelination ([2]; 1 µM): -19.2 (inactive)
- myelination ([2]; 5 µM): -8.37 (inactive)

Compound: NC1CCN(c2cccc(Cl)n2)CC1
- fiber score / MBP score ([1]; 1 µM): 1.09
- fiber score / MBP score ([1]; 5 µM): 0.551
- myelination ([2]; 1 µM): 4.32 (inactive)
- myelination ([2]; 5 µM): -35 (inactive)

Compound: O=S(=O)(O)CCS [Mesna]
- fiber score / MBP score ([1]; 1 µM): 0.768
- fiber score / MBP score ([1]; 5 µM): 0.877
- myelination ([2]; 1 µM): 1.33 (inactive)
- myelination ([2]; 5 µM): -6.97 (inactive)

Compound: CC(C)[C@H](N)C(=O)OCCOCn1cnc2c(=O)nc(N)[nH]c21 [Valaciclovir]
- fiber score / MBP score ([1]; 1 µM): 0.731
- fiber score / MBP score ([1]; 5 µM): 0.774
- myelination ([2]; 1 µM): -21.7 (inactive)
- myelination ([2]; 5 µM): -19 (inactive)
